Data taken from PubChem BioAssay (Tox21).
Records with an inconclusive call do not appear. Activity calls are given as the source filed them. Unless noted, the call rests on the fitted dose curve.

Assays:
[1] = Nuclear factor erythroid 2-related factor 2/antioxidant responsive element (Nrf2/ARE) small molecule agonists: qHTS cell viability counter screen in human keratinocytes (AID 1919968; active means well fitted curve in the direction sought with a large enough effect in the repeat runs; an effect the other way counts as inactive or inconclusive; further: nearly all actives have a fitted effect of over 55% in size; further: potency means the concentration at half of the fitted maximal effect)
Method in brief: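 Parallel cytotoxicity read: KeratinoSens HaCaT cells, compound treatment 23 h, viability by CellTiter-Fluor fluorescence 1 h post-reagent.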

[2] = Nuclear factor erythroid 2-related factor 2/antioxidant responsive element (Nrf2/ARE) small molecule agonists: luciferase reporter gene qHTS assay in human keratinocytes (AID 1919969); further: nearly all actives have a fitted effect of over 35% in size; further: potency means the concentration at half of the fitted maximal effect
[3] = target: Gonadotropin-releasing hormone receptor (Homo sapiens) (UniProt P30968); test: Human gonadotropin-releasing hormone receptor (GnRHR) small molecule agonists, calcium flux assay in GnRHR-HEK293 cells (AID 1920063); further: nearly all actives have a fitted effect of over 35% in size; further: potency means the concentration at half of the fitted maximal effect
Gonadotropin-releasing hormone receptor (Homo sapiens), sequence (P30968 whole entry, looked up): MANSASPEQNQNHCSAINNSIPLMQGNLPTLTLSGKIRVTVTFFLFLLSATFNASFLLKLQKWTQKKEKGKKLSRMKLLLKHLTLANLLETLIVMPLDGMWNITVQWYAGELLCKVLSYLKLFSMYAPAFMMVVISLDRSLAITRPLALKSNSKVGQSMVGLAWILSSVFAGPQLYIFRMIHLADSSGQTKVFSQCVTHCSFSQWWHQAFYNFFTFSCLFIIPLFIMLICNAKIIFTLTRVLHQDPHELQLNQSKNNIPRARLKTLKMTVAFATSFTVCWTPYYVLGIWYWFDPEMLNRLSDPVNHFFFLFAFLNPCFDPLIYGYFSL
Method in brief: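 Calcium flux, agonist mode, human GnRHR stably integrated in HEK293; dye 1 h at 37 C before compound; Ex/Em=480/540 kinetic read, 3 min; 15 concentrations, triplicate.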

[4] = target: KiSS-1 receptor (Homo sapiens) (UniProt Q969F8); test: Human kisspeptin (KISS1R) small molecule agonists, calcium flux assay in KISS1R-HEK293 cells (AID 1920064; active means well fitted curve in the direction sought with a large enough effect in the repeat runs; an effect the other way counts as inactive or inconclusive)
KiSS-1 receptor (Homo sapiens), sequence (Q969F8 whole entry, looked up): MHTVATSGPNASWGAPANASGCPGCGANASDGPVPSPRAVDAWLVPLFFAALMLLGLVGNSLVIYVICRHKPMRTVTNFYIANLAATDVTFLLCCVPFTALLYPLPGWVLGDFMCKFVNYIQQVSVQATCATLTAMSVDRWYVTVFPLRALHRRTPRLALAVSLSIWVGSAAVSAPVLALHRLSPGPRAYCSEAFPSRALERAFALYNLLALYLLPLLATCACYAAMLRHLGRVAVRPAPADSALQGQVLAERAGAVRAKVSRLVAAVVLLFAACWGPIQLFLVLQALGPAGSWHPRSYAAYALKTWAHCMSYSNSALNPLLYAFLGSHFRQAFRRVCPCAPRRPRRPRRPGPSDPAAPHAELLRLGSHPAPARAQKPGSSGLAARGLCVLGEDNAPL
Method in brief: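 Triplicate 15-concentration series were applied to dye-loaded human KISS1R HEK293 cells, and agonist-evoked calcium fluorescence was captured for 3 min.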

[5] = G protein-coupled receptor (GPCR) small molecule agonists, calcium flux assay: HEK293 wild type cell line counter screen (AID 1920065)
Method in brief: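 Non-specific calcium responders were flagged by adding DMSO-dissolved compounds to dye-loaded cells and reading 480/540 nm fluorescence each second for 3 min; ATP served as positive control.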

[6] = p53 small molecule agonists, cell-based qHTS assay with human liver microsomes (AID 1963577)
Method in brief: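 Compounds act here after metabolic activation: human liver microsomes and NADPH, both at 0.5 mg/mL final, were co-added to p53RE-bla cells. Incubation ran 16 h at 37 C, followed by LiveBLAzer detection.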

[7] = p53 small molecule agonists, cell-based qHTS assay with rat liver microsomes (AID 1963578)
Method in brief: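 Read-out is beta-lactamase reporter fluorescence (LiveBLAzer, 2 h, room temperature, dark) in p53RE-bla cells treated 16 h at 37 C with compound, rat liver microsomes and NADPH, both 0.5 mg/mL final.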

[8] = p53 small molecule agonists, cell-based qHTS assay with human liver microsomes: qHTS cell viability counter screen (AID 1963579); further: nearly all actives have a fitted effect of over 45% in size; further: potency means the concentration at half of the fitted maximal effect
Method in brief: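 Cells carrying the p53 response-element beta-lactamase reporter are treated for 16 h at 37 C with test compounds in the presence of human liver microsomes and NADPH (both 0.5 mg/mL final); ATP-based CellTiter-Glo luminescence then reports viability.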

[9] = p53 small molecule agonists, cell-based qHTS assay with rat liver microsomes: qHTS cell viability counter screen (AID 1963580); further: nearly all actives have a fitted effect of over 45% in size; further: potency means the concentration at half of the fitted maximal effect
Method in brief: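 Rat liver microsome (0.5 mg/mL final) and NADPH (0.5 mg/mL final) co-incubation with compounds for 16 h at 37 C on HCT-116 p53RE-bla cells; cytotoxicity taken from intracellular ATP luminescence.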

[10] = p53 small molecule agonists, cell-based qHTS assay (AID 1963582; active means well fitted activation curve with a large enough effect in the signal ratio in the repeat runs, not every such curve was filed as active; the % refers to the signal ratio)
Method in brief: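 Beta-lactamase reporter cells (p53RE-bla) treated with compounds for 16 h at 37 C; FRET substrate, 2 h, room temperature; fluorescence intensity.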

[11] = target: 5-hydroxytryptamine receptor 2A (Homo sapiens) (UniProt P28223); test: 5-hydroxytryptamine receptor 2A (HTR2A) small molecule antagonists, cell-based qHTS assay (AID 1963586); further: nearly all actives have a fitted effect of over 45% in size; further: potency means the concentration at half of the fitted maximal effect
5-hydroxytryptamine receptor 2A (Homo sapiens), sequence (P28223 whole entry, looked up): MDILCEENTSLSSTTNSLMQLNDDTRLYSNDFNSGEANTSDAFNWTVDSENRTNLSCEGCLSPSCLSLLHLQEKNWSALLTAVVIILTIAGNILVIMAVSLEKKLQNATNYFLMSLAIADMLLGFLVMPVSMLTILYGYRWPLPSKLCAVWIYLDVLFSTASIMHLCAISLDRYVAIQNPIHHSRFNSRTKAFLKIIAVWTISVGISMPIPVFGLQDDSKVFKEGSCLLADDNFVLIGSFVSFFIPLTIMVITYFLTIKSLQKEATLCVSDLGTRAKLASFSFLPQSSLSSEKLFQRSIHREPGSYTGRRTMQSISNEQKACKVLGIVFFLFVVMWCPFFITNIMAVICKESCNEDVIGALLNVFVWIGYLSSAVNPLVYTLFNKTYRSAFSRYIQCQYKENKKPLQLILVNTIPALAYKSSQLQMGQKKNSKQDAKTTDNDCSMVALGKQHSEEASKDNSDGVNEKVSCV
Method in brief: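 CHO cells stably expressing human HTR2A were plated for 18 h at 37 C, then loaded with calcium dye for 1 h. Compounds were preincubated 5 min at room temperature before DOI (4 nM solution) was added. Kinetic fluorescence was read for 3 min.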

[12] = target: Muscarinic acetylcholine receptor M1 (Homo sapiens) (UniProt P11229); test: Cholinergic receptor muscarinic 1 (CHRM1) small molecule antagonists, cell-based qHTS assay (AID 1963588); further: nearly all actives have a fitted effect of over 40% in size; further: potency means the concentration at half of the fitted maximal effect
Muscarinic acetylcholine receptor M1 (Homo sapiens), sequence (P11229 whole entry, looked up): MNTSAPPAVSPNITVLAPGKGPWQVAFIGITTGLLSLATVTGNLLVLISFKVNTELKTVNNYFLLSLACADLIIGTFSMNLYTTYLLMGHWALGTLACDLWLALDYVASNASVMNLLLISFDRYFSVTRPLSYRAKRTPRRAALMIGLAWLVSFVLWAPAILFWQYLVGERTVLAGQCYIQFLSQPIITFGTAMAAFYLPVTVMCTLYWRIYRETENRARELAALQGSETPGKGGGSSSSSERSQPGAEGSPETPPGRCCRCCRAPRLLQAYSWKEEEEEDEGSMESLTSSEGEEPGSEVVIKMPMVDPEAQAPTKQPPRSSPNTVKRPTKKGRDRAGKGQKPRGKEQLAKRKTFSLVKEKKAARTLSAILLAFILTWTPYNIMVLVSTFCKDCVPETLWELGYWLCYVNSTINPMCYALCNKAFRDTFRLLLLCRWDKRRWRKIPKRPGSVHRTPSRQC
Method in brief: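 Compounds were tested at 15 concentrations in three independent runs. Dye-loaded CHRM1-CHO cells were exposed 5 min at room temperature before stimulation by acetylcholine added at 50nM. Intracellular calcium was read kinetically on FDSS for 3 min.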

[13] = cAMP Responsive Elements (CRE) small molecule agonists, cell-based qHTS assay (AID 1963590)
Method in brief: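 Quantitative HTS for CRE agonists: HEK 293T CRE-bla cells, overnight plating, 3 h compound incubation at 37 C/5% CO2, then 2 h room-temperature LiveBLAzer B/G FRET substrate loading.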

[14] = cAMP Responsive Elements (CRE) small molecule antagonists, cell-based qHTS assay (AID 1963591; active means well fitted inhibition curve with a large enough effect in the signal ratio in the repeat runs, not every such curve was filed as active; the % refers to the signal ratio)
Method in brief: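 Fluorescence intensity from cleaved LiveBLAzer B/G substrate (2 h, room temperature) quantified CRE-bla activity in HEK 293T cells exposed 3 h to compound with 0.25 uM final NKH477.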

[15] = target: Beta-2 adrenergic receptor (Homo sapiens) (UniProt P07550); test: Adrenergic beta2 receptor (ADRB2) small molecule antagonists, cell-based qHTS assay (AID 1963592); further: series mostly up to about 92 µM; nearly all actives have a fitted effect of over 50% in size
Beta-2 adrenergic receptor (Homo sapiens), sequence (P07550 whole entry, looked up): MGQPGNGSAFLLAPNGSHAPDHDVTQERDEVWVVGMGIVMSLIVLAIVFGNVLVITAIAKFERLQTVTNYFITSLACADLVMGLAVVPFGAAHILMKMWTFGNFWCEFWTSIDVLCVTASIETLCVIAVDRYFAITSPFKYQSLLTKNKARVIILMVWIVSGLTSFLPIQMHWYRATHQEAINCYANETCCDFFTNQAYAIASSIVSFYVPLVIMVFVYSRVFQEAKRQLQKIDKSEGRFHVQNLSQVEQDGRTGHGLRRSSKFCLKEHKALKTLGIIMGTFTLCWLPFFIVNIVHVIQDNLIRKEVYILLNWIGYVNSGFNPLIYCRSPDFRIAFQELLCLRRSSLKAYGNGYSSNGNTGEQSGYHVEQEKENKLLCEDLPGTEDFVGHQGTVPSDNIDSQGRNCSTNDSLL
Method in brief: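 Assay format: CHO-ADRB2 cells, 18-20hr seeding at 37C/5% CO2, then compound plus 1nM isoproterenol agonist mix for 0.5hr RT. Homogeneous time-resolved fluorescence cAMP detection after 1hr, expressed as 665/615 nm ratio.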

[16] = target: D(2) dopamine receptor (Homo sapiens) (UniProt P14416); test: Dopamine D2 receptor (DRD2) small molecule agonists, cell-based qHTS assay (AID 1963594); further: nearly all actives have a fitted effect of over 35% in size
D(2) dopamine receptor (Homo sapiens), sequence (P14416 whole entry, looked up): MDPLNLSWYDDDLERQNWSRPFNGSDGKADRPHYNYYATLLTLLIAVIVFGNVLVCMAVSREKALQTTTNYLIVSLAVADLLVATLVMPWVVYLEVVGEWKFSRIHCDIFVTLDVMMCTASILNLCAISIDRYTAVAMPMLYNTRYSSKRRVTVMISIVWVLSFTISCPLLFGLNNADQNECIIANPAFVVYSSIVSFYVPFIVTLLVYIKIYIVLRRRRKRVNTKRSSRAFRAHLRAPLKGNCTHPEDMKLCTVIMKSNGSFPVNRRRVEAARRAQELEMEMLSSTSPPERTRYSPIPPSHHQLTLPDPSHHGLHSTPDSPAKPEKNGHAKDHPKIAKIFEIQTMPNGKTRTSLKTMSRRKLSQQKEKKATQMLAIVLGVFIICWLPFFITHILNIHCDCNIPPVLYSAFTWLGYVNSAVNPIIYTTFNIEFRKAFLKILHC
Method in brief: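 cAMP accumulation in DRD2-HEK293 cells measured by HTRF after 1 h detection; compounds added 10 min before NKH477 (200nM […]) forskolin-analogue stimulation, 30 min at room temperature, with Ro20-1724 present at 0.1 mM final.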

[17] = target: D(2) dopamine receptor (Homo sapiens) (UniProt P14416); test: Dopamine D2 receptor (DRD2) small molecule antagonists, cell-based qHTS assay (AID 1963595; active means well fitted inhibition curve with a large enough effect in the signal ratio in the repeat runs, with a control signal flat; the % refers to the signal ratio; further: potency means the concentration at half of the fitted maximal effect)
Method in brief: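 Stable D2 receptor HEK293 line, 24 h after seeding. Compound preincubated 10 min, then quinpirole (12 nM) with forskolin analogue NKH477 (200 nM), 30 min, room temperature. Detection by time-resolved FRET of cAMP.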

[18] = target: 5-hydroxytryptamine receptor 2A (Homo sapiens) (UniProt P28223); test: 5-hydroxytryptamine receptor 2A (HTR2A) small molecule agonists, cell-based qHTS assay (AID 1963587); further: nearly all actives have a fitted effect of over 30% in size; further: potency means the concentration at half of the fitted maximal effect
Method in brief: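 Kinetic calcium-flux fluorescence (2 min, 1 sec intervals) after compound addition in agonist mode. HTR2A-CHO cells were cultured 18 h, then dye-loaded 1 h at 37 C.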

[19] = target: Muscarinic acetylcholine receptor M1 (Homo sapiens) (UniProt P11229); test: Cholinergic receptor muscarinic 1 (CHRM1) small molecule agonists, cell-based qHTS assay (AID 1963589); further: nearly all actives have a fitted effect of over 35% in size
Method in brief: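 qHTS, 15-point titration, 3 independent runs: compounds pin-transferred onto dye-loaded CHRM1-CHO cells (human M1), calcium fluorescence followed every second to detect agonism.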

[20] = target: Beta-2 adrenergic receptor (Homo sapiens) (UniProt P07550); test: Adrenergic beta2 receptor (ADRB2) small molecule agonists, cell-based qHTS assay (AID 1963593);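 further: CHO cells stably overexpressing human ADRB2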
Method in brief: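 CHO cells stably over-expressing ADRB2 were plated overnight at 37C, then dosed with compounds plus a stimulation mix containing 100uM IBMX and 25uM Ro-20-1724 for 0.5hr at room temperature. cAMP was measured by HTRF competition, 1hr.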

Measured: Potency

O=c1cccccc1O
active: [1] 44.1 µM | [2] 24.8 µM | [9] 29.4 µM
not listed: [18] | [19] | [20]
inactive: all other assays above

CCCCCCC(O)CCOC(C)=O (stereo unspecified)
not listed: [12] | [13] | [14] | [20]
inactive: all other assays above

CCCC(C)c1ccccc1O (stereo unspecified)
not listed: [13] | [14] | [20]
inactive: all other assays above

Cc1cc(O)c(C(C)(C)C)cc1C(C)(C)C
active: [1] 27.3 µM | [3] 38.9 µM | [8] 18.2 µM | [9] 40.8 µM | [11] 18.8 µM | [18] 34.7 µM | [17] 43.3 µM
not listed: [10] | [13] | [14] | [15] | [20]
inactive: all other assays above

CCCCCCCC/C=C\CCCCCCCC(=O)OC
not listed: [10] | [11] | [15]
inactive: all other assays above

ICCc1ccccc1
active: [2] 67.2 µM | [8] 28.3 µM
not listed: [10] | [14] | [19] | [20]
inactive: all other assays above

Nc1ccc(Oc2cccc(Oc3ccc(N)cc3)c2)cc1
active: [11] 0.84 µM
not listed: [10] | [18] | [20]
inactive: all other assays above

C[N+](C)(C)CCOC(=O)CCC(=O)OCC[N+](C)(C)C
not listed: [11] | [12] | [13] | [18] | [19] | [20]
inactive: all other assays above

CC(=O)c1ccc2ccc3ccccc3c2c1
not listed: [10] | [13] | [20]
inactive: all other assays above

CN1CCN(C2=Nc3ccccc3Oc3ccc(Cl)cc32)CC1
not listed: [11] | [12] | [13] | [14] | [15] | [17] | [20]
inactive: all other assays above

Cc1c(Cl)cccc1Nc1ccccc1C(=O)O
active: [11] 16.3 µM | [12] 4.6 µM
not listed: [10] | [13] | [14] | [18]
inactive: all other assays above

CCCOc1ccc(C(=O)OCCN(CC)CC)cc1N
not listed: [11] | [12] | [18] | [19]
inactive: all other assays above

COC(=O)C(C)(C)C
not listed: [10] | [17] | [20]
inactive: all other assays above

CCCCCCCCN1CCCC1=O
not listed: [10] | [14]
inactive: all other assays above

Cc1oc(-c2ccccc2)nc1CCOc1ccc(C[C@H](Nc2ccccc2C(=O)c2ccccc2)C(=O)O)cc1
active: [1] 30.6 µM | [8] 28.9 µM | [9] 45.8 µM
not listed: [10] | [13] | [14] | [19]
inactive: all other assays above

CN(C)C(=O)CNC(=O)Cc1ccccc1
not listed: [11] | [13] | [18] | [19]
inactive: all other assays above

C=CC(C)(CCC=C(C)C)OC(=O)c1ccccc1 (stereo unspecified)
active: [2] 24.3 µM
not listed: [10] | [20]
inactive: all other assays above
